Data: PubChem BioAssay (NCATS)
Results filed as inconclusive are left out. Active and inactive are the calls of the source. The call rests on the fitted dose curve.

experiment: Primary qHTS for Vero E6 cytotoxicity: counterscreen for inhibitors of SARS-S pseudo-typed particle cell entry (AID 1479150); details: cell viability; series mostly up to 57.1 µM; activity change, negative = cytotoxicity: at the top concentration
On the % scale 0 is the no-effect control and ±100 the full control effect.

| SMILES | outcome | activity change, negative = cytotoxicity |
| --- | --- | --- |
| CC#CCC(C)[C@H](O)/C=C/[C@@H]1[C@H]2C/C(=C/CCCC(=O)O)C[C@H]2C[C@H]1O (stereo partly specified) | inactive | – |
| CC(C)(C)C(=O)OCOC(=O)[C@@H]1N2C(=O)[C@@H](N=CN3CCCCCC3)[C@H]2SC1(C)C | – | 2.35% (inactive) |
| C=CC1(C)CC(=O)C2(O)C(C)(O1)C(OC(C)=O)C(OC(=O)CCN(C)C)C1C(C)(C)CCC(O)C12C (stereo unspecified) | – | -2.74% (inactive) |
| CCC(=O)OC1(C(=O)CCl)C(C)CC2C3CC(F)C4=CC(=O)C=CC4(C)C3(F)C(O)CC21C (stereo unspecified) | inactive | – |
| [Mn].[O]=[Mn][OH].[O]=[Mn][OH] | – | 1.86% (inactive) |
| N[C@H](Cc1cnc[nH]1)C(=O)O | inactive | – |

experiment: Cytotoxicity counterscreen for inhibitors of SARS-CoV-2 cell entry (AID 1645845); details: cell viability (SARS-CoV-2 entry assay cells); series mostly up to 57.1 µM; activity change, negative = cytotoxicity: at the top concentration; further: nearly all actives have a fitted effect of over 50% in size; further: potency means the concentration at half of the fitted maximal effect
In short: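 Counterscreen run in the same HEK293-ACE2 line as the pseudotyped-particle entry assay, without particles. Viability after 48 h at 37 C was read as ATP luminescence, scaled between cell-containing and cell-free wells.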

| SMILES | outcome | activity change, negative = cytotoxicity | Potency |
| --- | --- | --- | --- |
| CCC(c1ccccc1)c1c(O)c2ccccc2oc1=O (stereo unspecified) | inactive | – | – |
| CCCCC(=O)N(Cc1ccc(-c2ccccc2-c2nn[nH]n2)cc1)[C@H](C(=O)O)C(C)C | – | -1.32% (inactive) | – |
| C=C1c2c(Cl)ccc(O)c2C(O)=C2C(=O)[C@@]3(O)C(O)=C(C(N)=O)C(=O)[C@@H](N(C)C)[C@@H]3[C@@H](O)[C@H]12 | – | -17% (inactive) | – |
| CC1CCCC(C)N1C(=S)Nc1cccc(C(F)(F)F)c1 (stereo unspecified) | – | 3.61% (inactive) | – |
| CCCCCCC(=O)O[C@H]1CC[C@H]2[C@@H]3CCc4cc(O)ccc4[C@H]3CC[C@]12C | inactive | – | – |
| CC(=O)Nc1c(I)c(C(=O)N[C@H]2C(O)O[C@H](CO)[C@@H](O)[C@@H]2O)c(I)c(N(C)C(C)=O)c1I (stereo partly specified) | inactive | – | – |
| Cn1nnnc1SCC1=C(C(=O)O)N2C(=O)[C@@H](NC(=O)[C@H](OC=O)c3ccccc3)[C@H]2SC1 | inactive | – | – |
| O=C(Nc1ccc(O)cc1)c1ccccc1O | – | -18.2% (inactive) | – |
| CN(C)CCC(O)(c1ccccc1)c1ccccc1Cl (stereo unspecified) | inactive | – | – |
| CCCOc1cc(N)ccc1C(=O)OCCN(CC)CC | – | 3.72% (inactive) | – |
| NC(=O)c1ccc[n+]([C@@H]2O[C@H](COP(=O)([O-])OP(=O)(O)OC[C@H]3O[C@@H](n4cnc5c(N)ncnc54)[C@H](O)[C@@H]3O)[C@@H](O)[C@H]2O)c1 | – | -2.01% (inactive) | – |
| O=C(c1ccc(F)c(F)c1Nc1ccc(I)cc1F)N1CC(O)([C@@H]2CCCCN2)C1 | – | – | 31.6 µM (active) |
| Cc1ncc(COP(=O)(O)O)c(CN)c1O | – | 3.41% (inactive) | – |
| CN1N=C2CCN(C(=O)[C@H](COCc3ccccc3)NC(=O)C(C)(C)N)C[C@]2(Cc2ccccc2)C1=O | inactive | – | – |
| NC(N)=NCC1COC2(CCCCC2)O1 (stereo unspecified) | inactive | – | – |
| C[N+]1(C)CCN(CC(O)(c2ccccc2)C2CCCCC2)CC1 (stereo unspecified) | inactive | – | – |
| CCC(C)C(C(=O)OCC[N+](C)(CC)CC)c1ccccc1 (stereo unspecified) | inactive | – | – |
| CC(=O)Oc1c(C)cc(OCC(O)CNC(C)C)c(C)c1C (stereo unspecified) | inactive [at 114 µM] | – | – |
| CC(=O)N(CC(C)C(=O)O)c1c(I)cc(I)c(N)c1I (stereo unspecified) | – | 1.28% (inactive) | – |
| C[C@H](Cc1cc2c(c(C(N)=O)c1)N(CCCO)CC2)NCCOc1ccccc1OCC(F)(F)F | – | -18.5% (inactive) | – |

| SMILES | outcome | activity change, negative = cytotoxicity | Potency |
| --- | --- | --- | --- |
| FCOC(C(F)(F)F)C(F)(F)F | – | -14.9% (inactive) | – |
| N=C(N)c1ccc(/C=C/c2ccc(C(=N)N)cc2O)cc1 | inactive | – | – |
| C#C[C@]1(OC(C)=O)CC[C@H]2[C@@H]3CCC4=CC(=O)CC[C@@H]4[C@H]3CC[C@@]21C | – | -26.9% (inactive) | – |
| CON=C1C[C@]2(C[C@@H]3C[C@@H](C/C=C(\C)C[C@@H](C)/C=C/C=C4\CO[C@@H]5[C@H](O)C(C)=C[C@@H](C(=O)O3)[C@]45O)O2)O[C@H](/C(C)=C/C(C)C)[C@H]1C | – | -19.6% (inactive) | – |
| CN[C@@H]1[C@@H](O)[C@@H](O[C@@H]2[C@@H](O)[C@H](OC3O[C@H](CN)[C@@H](O)[C@H](O)[C@H]3O)[C@@H](N)C[C@H]2NC(=O)[C@@H](O)CN)OC[C@]1(C)O (stereo partly specified) | – | -12.8% [at 27.1 µM] (inactive) | – |
| CCC(=O)O[C@@H](OP(=O)(CCCCc1ccccc1)CC(=O)N1C[C@H](C2CCCCC2)C[C@H]1C(=O)O)C(C)C (stereo partly specified) | inactive [at 11.3 µM] | – | – |
| CC[C@@H]1CCN[C@H](C(=O)N[C@@H]([C@H]2O[C@H](SC)[C@H](O)[C@@H](O)[C@H]2O)[C@H](C)Cl)C1 | – | -2.28% (inactive) | – |
| O=C(O)C(O)[C@H](O)[C@H](O)[C@H](O)[C@H](O)CO (stereo partly specified) | inactive | – | – |
| Cc1c(C)c2c(c(C)c1OC(=O)CCC(=O)O)CC[C@@](C)(CCC[C@H](C)CCC[C@H](C)CCCC(C)C)O2 | inactive | – | – |
| COc1nc2ccc(Br)cc2cc1[C@@H](c1ccccc1)[C@@](O)(CCN(C)C)c1cccc2ccccc12 | – | -7.94% (inactive) | – |
| CC[N+](CC)(CC)CCC(O)(c1ccccc1)C1CCCCC1 (stereo unspecified) | – | 2.37% (inactive) | – |
| CCCCN(CCCC)C(=S)[S-].CCCCN(CCCC)C(=S)[S-].[Zn+2] | inactive | – | – |
| C=Cc1c(C)c2cc3nc(c(CC(=O)N[C@@H](CC(=O)O)C(=O)O)c4nc(cc5[nH]c(cc1[nH]2)c(C)c5CC)C(C)=C4C(=O)O)[C@@H](CCC(=O)O)[C@@H]3C | inactive | – | – |
| CCCCCCCCCCCCCCCCCC(=O)NCCCC[C@H](NC(=O)CC[C@@H](NC(=O)[C@H](C)NC(=O)[C@@H](C)O[C@H]1[C@H](O)[C@@H](CO)OC(O)[C@@H]1NC(C)=O)C(N)=O)C(=O)O (stereo partly specified) | inactive | – | – |
| CC#CCC(C)[C@H](O)/C=C/[C@@H]1[C@H]2C/C(=C/CCCC(=O)O)C[C@H]2C[C@H]1O (stereo partly specified) | inactive | – | – |
| CC(C)(C)C(=O)OCOC(=O)[C@@H]1N2C(=O)[C@@H](N=CN3CCCCCC3)[C@H]2SC1(C)C | – | 2.98% (inactive) | – |
| C=CC1(C)CC(=O)C2(O)C(C)(O1)C(OC(C)=O)C(OC(=O)CCN(C)C)C1C(C)(C)CCC(O)C12C (stereo unspecified) | – | -21.6% (inactive) | – |
| CCC(=O)OC1(C(=O)CCl)C(C)CC2C3CC(F)C4=CC(=O)C=CC4(C)C3(F)C(O)CC21C (stereo unspecified) | – | -5.08% (inactive) | – |
| [Mn].[O]=[Mn][OH].[O]=[Mn][OH] | inactive | – | – |
| N[C@H](Cc1cnc[nH]1)C(=O)O | inactive | – | – |
